The panel holds about 79,000 compounds, 15% with a hit somewhere; the sample as a whole holds those more often. Values without a mark were called inactive. Calls of active or inactive are those of the source. Rule as the data show it: active = growth inhibition above about 70%; inactive = the rest.
Columns and labels:
[1] = NCI Yeast Anticancer Drug Screen. Data for the rad50 strain (AID 155);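 also: 0% = growth of vehicle-only cultures of the same strain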; conditions: S. cerevisiae rad50 strain growth inhibition, active compounds read high
Outline: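 Vehicle-treated cultures provide the reference for the growth inhibition reported for compound-exposed, repair-deficient yeast.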

[2] = NCI Yeast Anticancer Drug Screen. Data for the mec2-1 strain (AID 157); conditions: S. cerevisiae mec2-1 strain, active compounds read high
Outline: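 Yeast mec2-1 mutant treated with compound. Readout: growth inhibition vs vehicle controls.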

[3] = NCI Yeast Anticancer Drug Screen. Data for the sgs1 mgt1 strain (AID 161);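 also: 0% = growth of cultures given vehicle only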; conditions: S. cerevisiae sgs1 mgt1 strain, active compounds read high
Outline: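 Genetically altered yeast, compound exposure, growth inhibition relative to vehicle.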

[4] = NCI Yeast Anticancer Drug Screen. Data for the cln2 rad14 strain (AID 165);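 also: 0% = growth equal to vehicle treated cultures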; conditions: S. cerevisiae cln2 rad14 strain, active compounds read high
Outline: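 cln2 rad14 yeast strain; compound exposure; growth inhibition read vs vehicle controls.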

[5] = NCI Yeast Anticancer Drug Screen. Data for the bub3 strain (AID 167); conditions: S. cerevisiae bub3 mutant strain, active compounds read high
Outline: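 Mutant yeast screening strain plus compound; vehicle-treated cultures serve as the 0% inhibition reference.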

[6] = NCI Yeast Anticancer Drug Screen. Data for the mlh1 rad18 strain (AID 175); conditions: S. cerevisiae mlh1 rad18 strain growth inhibition, active compounds read high
Outline: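 Yeast w/ defined DNA-repair lesions; compound exposure; growth vs vehicle controls → % inhibition.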

[7] = at 5.0 µM (retest, dose inferred, filed as 0.5)
[8] = at 50.0 µM (retest, dose inferred, filed as 5.0)

SMILES | growth inhibition [1, 7] | growth inhibition [1, 8] | growth inhibition ([1]; at 50.0 µM) | growth inhibition [2, 7] | growth inhibition [2, 8] | growth inhibition ([2]; at 50.0 µM) | growth inhibition [3, 7] | growth inhibition [3, 8] | growth inhibition ([3]; at 50.0 µM) | growth inhibition [4, 7] | growth inhibition [4, 8] | growth inhibition ([4]; at 50.0 µM) | growth inhibition [5, 7] | growth inhibition [5, 8] | growth inhibition ([5]; at 50.0 µM) | growth inhibition [6, 7] | growth inhibition [6, 8] | growth inhibition ([6]; at 50.0 µM)
CC(=O)Nc1c([N+](=O)[O-])cc2c3c(cccc13)C=C2 | 3% | 77% (active) | 24.8% | 1% | 47% | 16.1% | 6% | 56% | 9.8% | 6% | 77% (active) | 74.9% (active) | 3% | 23% | -17.2% | 31% | 94% (active) | 67.8%
CC(=N/NC(=S)NCC(C)C)/C(C)=N\Nc1ccc(Cl)cc1 | 2% | 81% (active) | 95% (active) | -1% | 79% (active) | 73.2% (active) | 1% | 91% (active) | 92.4% (active) | -4% | 79% (active) | 72.8% (active) | -4% | 82% (active) | 93.7% (active) | 0% | 90% (active) | 92% (active)
O=C1C(Br)=C(C2CCCCC2)C(=O)c2ccccc21 | 54% | 99% (active) | 101% (active) | 59% | 100% (active) | 99.7% (active) | 78% (active) | 99% (active) | 99.6% (active) | 20% | 99% (active) | 100% (active) | 24% | 100% (active) | 99.5% (active) | 83% (active) | 99% (active) | 99.2% (active)
O=C1C=CC(=O)c2c1cc1ccccc1c2O | 19% | 97% (active) | 4.45% | 15% | 99% (active) | -10.8% | 6% | 98% (active) | 1.4% | 6% | 44% | 27.4% | 22% | 96% (active) | -5.75% | 19% | 97% (active) | 30.6%
CCCC(O)[C@@]1(CC)CC(C)C(O)(C2(C)C[C@H](C)[C@@H](C(CC)C(=O)C(C)[C@@H](O)[C@H](C)C3OC(O)(C(CC)C(=O)O)[C@@H](C)C(O)C3CC)O2)O1 (some centres not stated) | -9% | -13% | 14.7% | -27% | -13% | 23.1% | -9% | -6% | 23.3% | 0% | 28% | 29.3% | -10% | -14% | 25.9% | -10% | -8% | 85.9% (active)
Cc1ccc(S(=O)(=O)N/N=C(\C=C\c2ccccc2)c2ccccc2)cc1 | -1% | 32% | 59.1% | 5% | 57% | 63.9% | 24% | 47% | 59.5% | -19% | 16% | 44.4% | 15% | 49% | 41.1% | 20% | 70% (active) | 37.1%
S=C(Nc1ccc(N=Nc2ccccc2)cc1)SCc1ccccc1 | 1% | 16% | 63.3% | 3% | 25% | 97.7% (active) | 4% | 28% | 95.6% (active) | 3% | 8% | 89.6% (active) | -1% | 11% | 98.5% (active) | -6% | 59% | 96% (active)
COc1cc(NCC(C)(O)CN2CCC(C)CC2C)c2ncccc2c1 (configuration not stated) | 14% | 57% | 83.2% (active) | 14% | 47% | 50.1% | 20% | 61% | 77% (active) | 13% | 52% | 79.4% (active) | 7% | 54% | 80.7% (active) | 0% | 58% | 83.7% (active)
CN(C)c1ccc(C2(Cl)c3ccccc3N(Cc3ccccc3)c3ccccc32)cc1 | 99% (active) | 94% (active) | 96.5% (active) | 99% (active) | 95% (active) | 97.2% (active) | 99% (active) | 95% (active) | 96% (active) | 99% (active) | 93% (active) | 93.2% (active) | 99% (active) | 94% (active) | 96.4% (active) | 99% (active) | 94% (active) | 96.3% (active)
ICCCCCCCCCC[n+]1ccc2ccccc2c1 | 32% | 98% (active) | 88.9% (active) | 89% (active) | 99% (active) | 89.8% (active) | 52% | 99% (active) | 89.3% (active) | 42% | 99% (active) | 85.4% (active) | 78% (active) | 99% (active) | 92.7% (active) | 28% | 96% (active) | 90.5% (active)
C#Cc1cccc(N2C(=O)CCC2=O)c1 | 36% | 44% | 91.7% (active) | 48% | 43% | 93.6% (active) | 99% (active) | 99% (active) | 94.1% (active) | 97% (active) | 99% (active) | 91.2% (active) | 100% (active) | 97% (active) | 92.3% (active) | 42% | 40% | 91.8% (active)
CCc1cc2c(c3c1C(=O)CC3)C(C)(C)CCC2 | 1% | 96% (active) | 11% | 2% | 96% (active) | 34.6% | 1% | 97% (active) | 6.4% | 2% | 97% (active) | 13.8% | 12% | 97% (active) | 48.5% | -6% | 97% (active) | 5%
O=C1c2cccc(S(=O)(=O)O)c2C(=O)c2cccc([N+](=O)[O-])c21 | 2% | 30% | 31.1% | 0% | 31% | 23% | 5% | 45% | 16.3% | -1% | 28% | -8.35% | -1% | 25% | 16.6% | 6% | 40% | 69.1%
CC1=NC(c2ccccc2)(C2(c3ccccc3)C(c3ccccc3)=C2c2ccccc2)C(=O)O1 (configuration not stated) | 21% | 21% | 86% (active) | 25% | 25% | 88.8% (active) | 28% | 28% | 86.9% (active) | 23% | 23% | 89% (active) | 11% | 11% | 34.9% | 27% | 27% | 86.6% (active)
Cc1[nH]nc(-c2cccnc2)c1N=NN1CCOCC1 | -4% | 70% (active) | 64% | 7% | 79% (active) | 97.5% (active) | -5% | 98% (active) | 96% (active) | -2% | 80% (active) | 58.5% | -3% | 99% (active) | 5.35% | -3% | 77% (active) | 98% (active)
C1=CC2C(c3cccc4ccccc34)O[C@H]2O1 (some centres not stated) | 39% | 99% (active) | 98.8% (active) | 11% | 99% (active) | 98.5% (active) | 13% | 99% (active) | 98.8% (active) | 7% | 98% (active) | 98.8% (active) | 3% | 99% (active) | 98.4% (active) | 28% | 99% (active) | 98.3% (active)
COC(=O)c1cc(-c2c[nH]cc2C(=O)OCc2ccccc2)cn1S(=O)(=O)c1ccc(C)cc1 | 17% | 6% | 92.5% (active) | 18% | 11% | 93.1% (active) | 7% | -6% | 94.4% (active) | 2% | 2% | 88.9% (active) | -39% | 2% | 87.3% (active) | 24% | 22% | 91.2% (active)
CCOC(=O)NC(NNc1ccc([N+](=O)[O-])cc1[N+](=O)[O-])(C(F)(F)F)C(F)(F)F | 1% | 99% (active) | 97.3% (active) | -3% | 99% (active) | 98.2% (active) | 6% | 99% (active) | 98.4% (active) | 21% | 98% (active) | 98.7% (active) | 19% | 97% (active) | 98% (active) | 4% | 98% (active) | 98.5% (active)
Cc1ccccc1C(O)(c1ccccc1C)C1(O)CCN(C)CC1 | 0% | -3% | 86.2% (active) | -4% | 0% | 96.7% (active) | 2% | -10% | 96.2% (active) | -7% | -11% | 91.8% (active) | -4% | -11% | 96.2% (active) | 13% | -2% | 98.7% (active)
